From ChEMBL document CHEMBL3988442, “University of Dundee, Small-Polar-MMV Screening Library” (2021)
The whole screen tested about 48,000 compounds, of which about 13,000 (27%) showed an effect of 50% or more. The list shows a part of the results.

test system: Wolbachia pipientis; assay: Anti-Wolbachia Cell-Based Screen; format: functional; set-up: scale not given: in the data most compounds retested in dose-response had high values; settings: 5 µM

Compound | Percent Effect
c1cncc(-c2noc(CNc3ncnc4c3CCNCC4)n2)c1 | 1.079%
O=C(NCc1nnc2n1CCC2)c1ccc(Br)s1 | 111.9%
O=C(c1nc(Cc2c[nH]c3ccccc23)no1)N1CCCC1 | 91.24%
Cc1occc1C(=O)N1C[C@@H]2[C@@H](C1)OCC(=O)N2Cc1cccnc1.O=C(O)C(F)(F)F | -5.789%
Cc1ccc(CN(C)C(=O)NCC(C)(C)CCS(C)(=O)=O)s1 | -3.781%
Cc1noc(C)c1CN1C[C@H](C)[C@]2(CCN(Cc3cccnc3)C2=O)C1.O=C(O)C(F)(F)F.O=C(O)C(F)(F)F | 119.9%
COC(=O)C(C)N1CCCc2cc(OC)ccc2C1 (stereo unspecified) | -9.406%
COc1cccc2c1OCCCN(Cc1ncccc1C(=O)O)C2 | 13.59%
CCN(C)c1ncnc2c1CCN(S(=O)(=O)c1ccccc1)CC2.O=C(O)C(F)(F)F | 77.11%
O=C(Cc1ccc(S(=O)(=O)C(F)F)cc1)N1CCC1 | -8.484%
COC(=O)c1ccc(CNC(C)c2ccc(S(C)(=O)=O)cc2)cc1 (stereo unspecified) | -2.189%
N#Cc1cccc(S(=O)(=O)CCN2CCOC2=O)c1 | -9.929%
CC1=CC(C)(C)N(CN2C(=O)c3ccccc3C2=O)c2ccccc21 | -12.76%
COc1ccc2c(c1)CC(NCCCn1nc(C)nc1C)CC2 (stereo unspecified) | 101%
CN1CCC(n2nc(Cc3cccc(Cl)c3)nc2Cn2cnnn2)CC1 | 20.47%
O=C(NCCNc1cccnc1)C(c1cccnc1)N1CCCC1 (stereo unspecified) | -8.824%
COc1ccc(F)c(CN2CCCC3(CCN(C(=O)CSC)C3)C2)c1 (stereo unspecified) | -11.54%
CCOCCn1nc(C2CCNCC2)n(Cc2ccccc2)c1=O | -5.43%
CC(=O)NCC1CCN(c2cc(C)nc(-c3ccncc3)n2)CC1 | 110%
COc1cccc(CC(=O)N2CCC(Cc3nnc(SC)n3C)CC2)c1 | 13.49%
Cc1cscc1C(=O)N1CCCC1CC(=O)c1cnn(C)c1 (stereo unspecified) | 127.4%
Cc1cc(C(=O)NC2CCN(c3ncccc3C#N)CC2)no1 | -13.19%
CN(CCC#N)C(=O)CSc1cc(F)ccc1F | 10.19%
CC(C)N(C)C(=O)C1CSCN1S(=O)(=O)c1cc(Cl)ccc1Cl (stereo unspecified) | -2.04%
CCCn1cc(C(=O)NCc2nnc(-c3ccc(C)nc3)o2)c(C)n1 | 141.9%
Cc1ccc(F)c(S(=O)(=O)NCc2cccc(C(=O)N3CCCC3)c2)c1 | 126.7%

Compound | Percent Effect
O=C(O)C(F)(F)F.O=C(c1ccccc1)N1CCO[C@@H]2CN(c3ncccn3)C[C@@H]2C1 | 5.105%
CC(=O)NCC(=O)N1CCC(c2cncc(Oc3cccnc3)n2)CC1 | 94.92%
CCS(=O)(=O)N1CCC2(CC1)CC[C@@]1(C(=O)N(C)C)CN(C)C[C@@H]21.O=C(O)C(F)(F)F | 4.402%
Cc1nn(C)c(C)c1C1CCCN1c1ncnc2[nH]ccc12 (stereo unspecified) | 1.551%
O=C(c1cnc(O)c(Cl)c1)N1CCCC(c2nccs2)C1 (stereo unspecified) | 105%
CCCc1nc(C)cc(NC(C)Cc2cnccn2)n1 (stereo unspecified) | 10.99%
COc1ccc(NC(=O)NC(C)c2nc[nH]n2)cc1 (stereo unspecified) | -2.331%
O=C(c1cnc(Nc2ccccc2)nc1)N1CCS(=O)(=O)CC1 | 6.856%
CNC(=O)NCC1CCC2(CCN(c3ncccn3)CC2)CO1 (stereo unspecified) | 88.92%
c1cc(CN2CCCn3nnc(COCC4CC4)c3C2)ccn1 | -2.908%
Cc1ccnc(NCCNC(=O)CCNC(=O)c2ccccc2F)c1 | 6.973%
Nc1ncncc1-c1noc([C@@H]2CCCN2Cc2cccnc2)n1 | -7.414%
Cc1nn(C)c(N2CCOCC2)c1CNCc1ccoc1C | 153.8%
CCCC(C)(C)NC(=O)CCN1CCOC1=O | 8.427%
CC(C(=O)NCCc1cccs1)N1CCC(n2ccnc2)CC1 (stereo unspecified) | 14.05%
O=C(c1cc[nH]n1)N1CCC(c2nccn2Cc2ccncc2)CC1 | -13.9%
NC(=O)CCCNC(=O)CCc1cc(Br)cs1 | 8.374%
c1cnc(-c2nc(CN3CCC(c4ccn[nH]4)CC3)cs2)nc1 | -2.472%
O=C(O)C(F)(F)F.O=C(c1ccoc1)N1C[C@@H]2[C@@H](C1)OCC(=O)N2Cc1cccnc1 | -4.595%
CC(=O)N(Cc1c(F)cccc1F)C1CCCC1 | -1.576%
Cc1nn(C)c(Oc2ccccc2)c1CNC1CCOc2ccccc21 (stereo unspecified) | 17.34%
CC(C)Oc1cc(N2C[C@@H](C)O[C@@H](C)C2)nc(N)n1 | -18.9%
O=S(=O)(Cc1ccccc1)c1nnc(N2CCOCC2)s1 | 4.64%
COc1cccc([C@H]2CN(C(=O)c3scc4c3CCCC4)C[C@@H]2N)c1 | -10.32%
Cc1ccc(=O)n(Cc2nc(C(C)OCC(C)C)no2)n1 (stereo unspecified) | -10.1%
CCN1CCN(C2CCN(Cc3ccc(Cl)s3)CC2)C1=O | -13.73%

Compound | Percent Effect
CC(O)CCn1ccc2[nH]c(=O)c(C#N)cc2c1=O (stereo unspecified) | -44.58%
Cc1nn(C)c(C)c1C1COCCN1C(=O)c1ccc(Cl)o1 (stereo unspecified) | 70.94%
CC(=O)N1CCN(CC2CCOc3ccccc3C2)CC1 (stereo unspecified) | -15.11%
O=C(NC1CCNCC1)C1(N2CCCCC2)Cc2ccccc2C1 | 123.6%
OCCN1CCN(CC(O)c2cc(Cl)ccc2Cl)CC1 (stereo unspecified) | -2.66%
O=c1[nH]c2c(c(=O)n1C1CCCCC1)CCC2NCCc1ccccc1 (stereo unspecified) | 24.49%
CCS(=O)(=O)N1CCCC2(COCCN(c3nnc(C)o3)C2)C1.O=C(O)C(F)(F)F (stereo unspecified) | -4.041%
Cc1csc2c(=O)n(C(C)Cc3cccnc3)cnc12 (stereo unspecified) | 4.44%
Cn1cc(CN2CCc3c(nnn3C)C2COCc2ccccc2)cn1.O=C(O)C(F)(F)F (stereo unspecified) | -8.957%
Cc1noc(C)c1CN1CCn2cc(CNc3ccccn3)nc2C1.O=C(O)C(F)(F)F.O=C(O)C(F)(F)F | 109%
CNS(=O)(=O)c1cccc(C(C)NCc2ccc(F)cc2F)c1 (stereo unspecified) | 0.5272%
O=C(CCC(=O)N1CCOCC1)NCc1cccnc1-n1cccn1 | 4.294%
CCc1nc(C2CCCN(C(=O)c3cccc4c3ccn4C)C2)no1 (stereo unspecified) | -5.539%
Cc1ccc(C(F)(F)F)cc1NCC(=O)Nc1c(C)nn(C)c1C | 5.729%
CCNC(=O)C1(Cc2cc(-c3ccccc3)no2)CCCN(C)C1 (stereo unspecified) | 76.81%
Cc1csc(C2CCCN(C(=O)c3cnc4n[nH]c(C)c4c3)C2)n1 (stereo unspecified) | -1.582%
CS(=O)(=O)N1CCO[C@@H]2CN(C(=O)Cc3cccs3)CC[C@@H]2C1 | 99.33%
OCc1cccc(CNCc2cccc3c2OCCO3)c1 | 91.71%
O=C(c1ccncc1)N1CCN(C(=O)c2coc3ccccc23)CC1 | -6.895%
Cl.O=S1(=O)CCC(NCCn2cncc2-c2ccc3c(c2)CCCO3)C1 (stereo unspecified) | 81.24%
COCCOc1ccc(S(=O)(=O)Nc2cccc(O)c2F)cc1C | -10.79%
Cc1nc(C)n(CC2CCCN2CCOc2ccc(C#N)cc2)n1 (stereo unspecified) | -3.46%
CC(NCC(=O)N1CCc2sccc2C1)c1ccccc1F (stereo unspecified) | 93.75%
COCC(=O)N1CCN(C)C(=O)C(Cc2ccccc2-c2cccs2)C1 (stereo unspecified) | 162.7%
CC(Nc1ccn(CCS(C)(=O)=O)n1)c1ccc(C#N)cc1 (stereo unspecified) | -8.389%
CCCn1nccc1C(=O)N1CCCC(C(=O)CCc2ccccc2)C1 (stereo unspecified) | 3.228%

Compound | Percent Effect
CN(C)CC1(O)CCN(C(=O)c2cnc(-c3ccccn3)nc2)C1 (stereo unspecified) | -10.46%
O=c1cc(CN2CCCC(CCc3c(F)cccc3F)C2)[nH]c(=O)[nH]1 (stereo unspecified) | -9.358%
COc1ccc(CNC(=O)CNc2cc3c(cc2Cl)OCCO3)cc1 | 11.87%
O=C(c1cc(C2CC2)on1)N1CC[C@]2(C[C@H](Oc3cccnc3)CO2)C1 | -8.078%
CN(C(=O)COCc1ccccc1)C1CCN(CC2CCOC2)CC1 (stereo unspecified) | -14.42%
Cc1ccsc1CN(c1nc(CCN)nc2ccccc12)C1CC1 | -10.53%
COc1ccc(CN2CCN(C(C)=O)CC2)cc1SC(F)(F)F | -8.503%
CCN(Cc1ccc2c(c1)OCO2)S(=O)(=O)N(C)C(C)C | 112.9%
CC(C)N1CCC(CNC(=O)COc2ccc(F)cc2F)C1 (stereo unspecified) | 8.17%
Cn1ccc(CN2CCC(OCCc3ccccc3)CC2)cc1=O | 4.919%
CCOc1cc(-c2cc(=O)n3c(n2)CCCCC3)ccc1O | 95.98%
Cc1cccc(CN2C[C@@H]3CN(C(=O)c4ccnnc4)C[C@@H]3C2=O)c1 | -7.292%
CNCC(=O)NC1CC(C)(C)Cc2nc(C(C)(C)C)ncc21 (stereo unspecified) | 107.2%
O=C1NC(c2ccccc2)=N[C@@]12CC[C@@H]1CN(CC3CCOCC3)C[C@@H]12 | 10.45%
Cn1ncc2c(NCCn3cccc3)nc(C3CCCC3)nc21 | 12.23%
Cc1ccc(C(=O)N2CCC(=O)N(CC3CC3)C(C(C)C)C2)c(=O)[nH]1 (stereo unspecified) | 0.658%
Cn1cc(CN2CCC3(CC(=O)N(c4ccc5c(c4)OCO5)C3)C2)cn1.O=C(O)C(F)(F)F (stereo unspecified) | -18.04%
Cc1noc(C)c1-c1cncc(CC2CCN(C(=O)c3cc[nH]n3)C2)n1 (stereo unspecified) | 110.9%
CC(C)NC[C@@]1(COc2ccccc2)C[C@@H](O)[C@@H](O)C1.Cl | 3.998%
COc1cc(CNC(C)c2nnc3n2CCC3)cc(OC)c1 (stereo unspecified) | 10.34%
COCC1CC2(CCN(C(C)=O)CC2)CN1Cc1csc(C)n1.O=C(O)C(F)(F)F (stereo unspecified) | -9.248%
O=C(c1csc(-c2nnc[nH]2)n1)N1CCCCC1Cn1cccn1 (stereo unspecified) | 114.8%
Cn1nc(Cn2cccn2)c2c1CN(C1CCOC1)C2.O=C(O)C(F)(F)F (stereo unspecified) | -10.84%
